Test results taken from PubChem BioAssay AID1159580 (chemical genetic matrix, 2015).
The campaign covered roughly 5,500 compounds. About 2,000 (36%) were called active. Not shown: some 18% with an inconclusive outcome. The list shows a part of the results. Unmarked numbers belong to inactive results. No stated cut-off is given here; in the data, active means normalized growth mostly below about 0.91 (no sharp cut-off); inconclusive means no clear call, values can overlap the other calls; inactive means mostly above about 0.92.

Test: chemical genetic growth profiling, strain panel (AID 1159580);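 further: tested at 20 µM; growth read once vehicle control cultures reached saturation at 30 °C; 1 = growth at the plate median or of vehicle wells; lower values mean less growth of the strain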
Details: growth OD

COc1ccc2oc3ccccc3c(=O)c2c1
normalized growth (S. cerevisiae deletion strains, locus YJL187C, strain SWE1, hits give low values): 0.834 (active) | normalized growth (S. cerevisiae deletion strains, locus YJR043C, strain POL32, hits give low values): 0.932 | normalized growth (S. cerevisiae deletion strains, locus YJR075W, strain HOC1, hits give low values): 0.885 | normalized growth (S. cerevisiae deletion strains, locus YKL009W, strain mrt4, hits give low values): 0.886 | normalized growth (S. cerevisiae deletion strains, locus YKL068W, hits give low values): 0.949 | normalized growth (S. cerevisiae deletion strains, locus YKL085W, strain MDH1 (second series), hits give low values): 0.914 (active) | normalized growth (S. cerevisiae deletion strains, locus YKL085W, strain MDH1, hits give low values): 0.914 (active) | normalized growth (S. cerevisiae deletion strains, locus YKL160W, strain elf1, hits give low values): 0.823 (active) | normalized growth (S. cerevisiae deletion strains, locus YKL190W, strain CNB1, hits give low values): 0.922 | normalized growth (S. cerevisiae deletion strains, locus YKR001C, strain vps1, hits give low values): 0.526 (active) | normalized growth (S. cerevisiae deletion strains, locus YKR026C, strain gcn3, hits give low values): 0.927 | normalized growth (S. cerevisiae deletion strains, locus YKR091W, strain srl3, hits give low values): 0.945 | normalized growth (S. cerevisiae deletion strains, locus YLL001W, strain dnm1, hits give low values): 0.875 (active) | normalized growth (S. cerevisiae deletion strains, locus YLL026W, hits give low values): 0.879 (active) | normalized growth (S. cerevisiae deletion strains, locus YLL041C, strain sdh2, hits give low values): 0.937 | normalized growth (S. cerevisiae deletion strains, locus YLR027C, strain aat2, hits give low values): 0.855 (active) | normalized growth (S. cerevisiae deletion strains, locus YLR039C, strain RIC1, hits give low values): 0.486 (active) | normalized growth (S. cerevisiae deletion strains, locus YLR058C, strain SHM2, hits give low values): 0.861 (active) | normalized growth (S. cerevisiae deletion strains, locus YLR102C, strain apc9, hits give low values): 0.907 (active) | normalized growth (S. cerevisiae deletion strains, locus YLR221C, strain rsa3, hits give low values): 0.821 (active) | normalized growth (S. cerevisiae deletion strains, locus YLR258W, strain gsy2, hits give low values): 0.871 (active) | normalized growth (S. cerevisiae deletion strains, locus YLR262C, strain YPT6 (second series), hits give low values): 0.597 (active) | normalized growth (S. cerevisiae deletion strains, locus YLR262C, strain YPT6, hits give low values): 0.577 (active) | normalized growth (S. cerevisiae deletion strains, locus YLR268W, strain sec22, hits give low values): 0.84 (active) | normalized growth (S. cerevisiae deletion strains, locus YLR320W, strain mms22, hits give low values): 0.464 (active) | normalized growth (S. cerevisiae deletion strains, locus YLR330W, strain CHS5, hits give low values): 0.854 (active) | normalized growth (S. cerevisiae deletion strains, locus YLR342W, strain FKS1 (second series), hits give low values): 0.945 | normalized growth (S. cerevisiae deletion strains, locus YLR342W, strain FKS1, hits give low values): 0.952 | normalized growth (S. cerevisiae deletion strains, locus YLR357W, strain rsc2, hits give low values): 1.09 | normalized growth (S. cerevisiae deletion strains, locus YLR370C, strain arc18, hits give low values): 0.946 | normalized growth (S. cerevisiae deletion strains, locus YLR371W, strain rom2, hits give low values): 0.7 (active) | normalized growth (S. cerevisiae deletion strains, locus YLR384C, strain iki3, hits give low values): 0.912 (active) | normalized growth (S. cerevisiae deletion strains, locus YLR418C, strain cdc73, hits give low values): 0.659 (active) | normalized growth (S. cerevisiae deletion strains, locus YML016C, strain PPZ1, hits give low values): 0.881 (active) | normalized growth (S. cerevisiae deletion strains, locus YML032C, strain rad52, hits give low values): 0.755 (active) | normalized growth (S. cerevisiae deletion strains, locus YML120C, strain ndi1, hits give low values): 0.742 (active) | normalized growth (S. cerevisiae deletion strains, locus YML124C, strain tub3, hits give low values): 0.902 (active) | normalized growth (S. cerevisiae deletion strains, locus YMR058W, strain fet3, hits give low values): 0.86 (active) | normalized growth (S. cerevisiae deletion strains, locus YMR078C, strain ctf18, hits give low values): 0.852 (active) | normalized growth (S. cerevisiae deletion strains, locus YMR125W, strain sto1, hits give low values): 0.713 (active) | normalized growth (S. cerevisiae deletion strains, locus YMR129W, hits give low values): 0.95 | normalized growth (S. cerevisiae deletion strains, locus YMR205C, strain PFK2, hits give low values): 0.78 (active) | normalized growth (S. cerevisiae deletion strains, locus YMR223W, strain ubp8, hits give low values): 0.84 (active) | normalized growth (S. cerevisiae deletion strains, locus YMR231W, strain pep5, hits give low values): 0.915 (active) | normalized growth (S. cerevisiae deletion strains, locus YMR307W, strain GAS1, hits give low values): 0.845 | normalized growth (S. cerevisiae deletion strains, locus YNL067W, strain RPL9B, hits give low values): 0.874 | normalized growth (S. cerevisiae deletion strains, locus YNL071W, strain lat1, hits give low values): 0.421 (active) | normalized growth (S. cerevisiae deletion strains, locus YNL128W, strain TEP1, hits give low values): 0.815 (active) | normalized growth (S. cerevisiae deletion strains, locus YNL209W, strain ssb2, hits give low values): 0.934 | normalized growth (S. cerevisiae deletion strains, locus YNL233W, strain BNI4, hits give low values): 0.81 (active) | normalized growth (S. cerevisiae deletion strains, locus YNL248C, strain rpa49, hits give low values): 0.397 (active) | normalized growth (S. cerevisiae deletion strains, locus YNL250W, strain rad50, hits give low values): 0.866 (active) | normalized growth (S. cerevisiae deletion strains, locus YNL271C, strain bni1, hits give low values): 0.874 (active) | normalized growth (S. cerevisiae deletion strains, locus YNL298W, strain CLA4, hits give low values): 0.869 (active) | normalized growth (S. cerevisiae deletion strains, locus YNL307C, strain MCK1, hits give low values): 0.569 (active) | normalized growth (S. cerevisiae deletion strains, locus YNL322C, strain KRE1 (second series), hits give low values): 0.992 | normalized growth (S. cerevisiae deletion strains, locus YNR049C, strain mso1, hits give low values): 0.947 | normalized growth (S. cerevisiae deletion strains, locus YNR052C, strain pop2, hits give low values): 0.874 (active) | normalized growth (S. cerevisiae deletion strains, locus YOL012C, strain htz1): 0.651 | normalized growth (S. cerevisiae deletion strains, locus YOL147C, strain pex11, hits give low values): 0.906 (active) | normalized growth (S. cerevisiae deletion strains, locus YOR001W, strain rrp6, hits give low values): 0.825 (active) | normalized growth (S. cerevisiae deletion strains, locus YOR061W, strain CKA2, hits give low values): 0.886 (active) | normalized growth (S. cerevisiae deletion strains, locus YOR069W, strain VPS5, hits give low values): 0.918 (active) | normalized growth (S. cerevisiae deletion strains, locus YOR070C, strain gyp1, hits give low values): 0.859 (active) | normalized growth (S. cerevisiae deletion strains, locus YOR080W, strain dia2, hits give low values): 0.959 | normalized growth (S. cerevisiae deletion strains, locus YOR083W, strain WHI5, hits give low values): 0.789 (active) | normalized growth (S. cerevisiae deletion strains, locus YOR106W, strain vam3, hits give low values): 0.817 (active) | normalized growth (S. cerevisiae deletion strains, locus YOR136W, strain idh2, hits give low values): 0.922 | normalized growth (S. cerevisiae deletion strains, locus YOR144C, strain elg1, hits give low values): 0.904 (active) | normalized growth (S. cerevisiae deletion strains, locus YOR184W, strain ser1, hits give low values): 0.771 (active) | normalized growth (S. cerevisiae deletion strains, locus YOR265W, strain rbl2, hits give low values): 0.932 | normalized growth (S. cerevisiae deletion strains, locus YOR270C, strain vph1, hits give low values): 0.528 (active) | normalized growth (S. cerevisiae deletion strains, locus YOR290C, strain snf2, hits give low values): 0.686 (active) | normalized growth (S. cerevisiae deletion strains, locus YOR316C, strain cot1, hits give low values): 0.903 (active) | normalized growth (S. cerevisiae deletion strains, locus YPL051W, strain arl3, hits give low values): 0.772 (active) | normalized growth (S. cerevisiae deletion strains, locus YPL078C, strain atp4, hits give low values): 0.773 (active) | normalized growth (S. cerevisiae deletion strains, locus YPL106C, strain sse1, hits give low values): 0.78 (active) | normalized growth (S. cerevisiae deletion strains, locus YPL240C, strain hsp82, hits give low values): 0.931 | normalized growth (S. cerevisiae deletion strains, locus YPL241C, strain CIN2, hits give low values): 0.917 (active) | normalized growth (S. cerevisiae deletion strains, locus YPR119W, strain clb2, hits give low values): 0.907 (active) | normalized growth (S. cerevisiae deletion strains, locus YPR141C, strain kar3, hits give low values): 0.882 (active) | normalized growth (S. cerevisiae deletion strains, locus YPR163C, strain tif3, hits give low values): 0.756 (active) | normalized growth (S. cerevisiae deletion strains, locus YPR167C, strain met16, hits give low values): 0.925 | normalized growth (S. cerevisiae deletion strains, strain wtn01, hits give low values): 0.87 (active) | normalized growth (S. cerevisiae strains, strain wild type, hits give low values): 0.874 (active)
